Measured values from PubChem BioAssay.
Results filed as inconclusive are left out. Active and inactive are the calls of the source.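 How the source made its calls, unless noted: active means differentiation response of at least 50%, scaled between solvent and reference control, from cells with both markers; inactive means the rest.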

How the values were obtained:
[1] = yeast TOR pathway RPL19A-GFP modulators, primary screen, cell-based, S. cerevisiae, multiplex flow cytometry (AID 1862; in the data active means percent of DMSO control GFP below about 86%;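 further: lower values mimic rapamycin by blocking the RPL19A rise seen in DMSO cells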); details: S. cerevisiae RPL19A-GFP strain, flow cytometry fluorescence, 3 h; at 10 µM; stronger effect = lower value
[2] = modulators of MEP2-GFP levels in yeast, primary screen, S. cerevisiae, multiplex flow cytometry (AID 1867;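 active means GFP response, as percent of the DMSO control, above the screen-wide mean plus 3 SD, about 139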;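 further: median GFP channel fluorescence of barcode-gated MEP2-GFP cells measured by flow cytometry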); details: S. cerevisiae MEP2-GFP strain, 3 h, at 10 µM, stronger effect = higher value, 100% means same as DMSO wells
[3] = modulators of CIT2-GFP expression in yeast, primary screen, S. cerevisiae, GFP fusion, multiplex flow cytometry (AID 1870;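 active means percent response above a set limit, the screen-wide mean plus 3 SD, cut at about 130% in these data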;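 further: barcoded CIT2-GFP strain pooled with four other GFP strains with rapamycin as positive control; median GFP fluorescence per well over plate mean of DMSO wells so 100% = DMSO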); details: 3 h, at 10 µM, stronger effect = higher value
[4] = modulators of LAP4-GFP expression in yeast, primary screen, S. cerevisiae, multiplex flow cytometry (AID 1873;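 active means GFP signal, as percent of the solvent control, above the screen mean plus 3 SD, about 149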); details: 3 h, at 10 µM, stronger effect = higher value
[5] = modulators of AGP1-GFP expression in yeast TOR pathway, primary screen, cell-based, multiplex flow cytometry, S. cerevisiae (AID 1887;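 active means GFP signal above the screen-wide mean plus 3 SD, that is over about 124.5% of the solvent control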;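 further: AGP1-GFP fusion strain of S. cerevisiae within a five-strain barcoded multiplex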); details: 3 h, at 10 µM, stronger effect = higher value
[6] = inhibitors of CD8+ T cell-vesicle binding, pilot screen, LFA-1/ICAM-1 modulator project, MLPCN validation set, flow cytometry (AID 2523;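 active means response below a set limit, under 55% cells CD8-positive and vesicle-bound, and CD8 cells' 90th-percentile brightness under 279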;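 on vesicle binding response: mean PE anti-B7-1 fluorescence of CD8+ cells relative to row control; 100% = QL9-loaded vesicles with DMSO vehicle in the same plate row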); details: 2C mouse CD8+ T cells, at 7 µM, stronger effect = lower value; double positive events: measured here: CD8+/vesicle+ event percentage
[7] = molecular target: Integrin beta-1 (Homo sapiens) + Integrin alpha-4 (Homo sapiens) (UniProt P13612+P05556); experiment: inhibition of HUTS-21 binding to VLA-4, pilot screen, VLA-4 allosteric modulator project, U937 cells, HUTS-21 mAb, flow cytometry, validation set (AID 2674;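 active means inhibition above 50%, about 3 SD of the validation set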;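 further: antibody binding induced by the VLA-4 ligand LDV present at three times its Kd; 0% = LDV ligand with antibody and no compound and 100% = antibody without LDV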); details: HUTS-21 LIBS mAb binding, at 6.7 µM, stronger effect = higher value, binding induced by LDV ligand
Chain of Integrin beta-1 (Homo sapiens) + Integrin alpha-4 (Homo sapiens) (P05556 whole entry, looked up): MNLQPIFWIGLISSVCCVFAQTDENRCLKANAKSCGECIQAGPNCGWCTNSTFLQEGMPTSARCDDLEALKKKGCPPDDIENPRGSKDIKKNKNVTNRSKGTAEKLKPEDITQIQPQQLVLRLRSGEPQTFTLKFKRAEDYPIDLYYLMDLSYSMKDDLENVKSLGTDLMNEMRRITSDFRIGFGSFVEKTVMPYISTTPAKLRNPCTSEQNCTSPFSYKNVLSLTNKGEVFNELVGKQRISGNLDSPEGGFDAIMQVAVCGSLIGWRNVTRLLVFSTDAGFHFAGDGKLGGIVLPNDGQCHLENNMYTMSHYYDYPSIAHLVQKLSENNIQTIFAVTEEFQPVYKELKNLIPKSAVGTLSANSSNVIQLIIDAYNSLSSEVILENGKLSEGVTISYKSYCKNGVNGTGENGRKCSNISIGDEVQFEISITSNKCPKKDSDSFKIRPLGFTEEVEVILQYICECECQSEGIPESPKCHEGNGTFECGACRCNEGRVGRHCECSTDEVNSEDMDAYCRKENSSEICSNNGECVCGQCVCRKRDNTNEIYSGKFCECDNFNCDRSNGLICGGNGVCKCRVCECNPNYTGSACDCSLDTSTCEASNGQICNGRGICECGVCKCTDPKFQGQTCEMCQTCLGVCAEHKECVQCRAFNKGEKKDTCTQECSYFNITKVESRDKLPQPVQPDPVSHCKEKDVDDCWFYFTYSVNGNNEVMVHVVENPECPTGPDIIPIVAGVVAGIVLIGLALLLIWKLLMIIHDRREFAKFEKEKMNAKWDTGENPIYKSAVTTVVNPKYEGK
Chain of Integrin beta-1 (Homo sapiens) + Integrin alpha-4 (Homo sapiens) (P13612 whole entry, looked up): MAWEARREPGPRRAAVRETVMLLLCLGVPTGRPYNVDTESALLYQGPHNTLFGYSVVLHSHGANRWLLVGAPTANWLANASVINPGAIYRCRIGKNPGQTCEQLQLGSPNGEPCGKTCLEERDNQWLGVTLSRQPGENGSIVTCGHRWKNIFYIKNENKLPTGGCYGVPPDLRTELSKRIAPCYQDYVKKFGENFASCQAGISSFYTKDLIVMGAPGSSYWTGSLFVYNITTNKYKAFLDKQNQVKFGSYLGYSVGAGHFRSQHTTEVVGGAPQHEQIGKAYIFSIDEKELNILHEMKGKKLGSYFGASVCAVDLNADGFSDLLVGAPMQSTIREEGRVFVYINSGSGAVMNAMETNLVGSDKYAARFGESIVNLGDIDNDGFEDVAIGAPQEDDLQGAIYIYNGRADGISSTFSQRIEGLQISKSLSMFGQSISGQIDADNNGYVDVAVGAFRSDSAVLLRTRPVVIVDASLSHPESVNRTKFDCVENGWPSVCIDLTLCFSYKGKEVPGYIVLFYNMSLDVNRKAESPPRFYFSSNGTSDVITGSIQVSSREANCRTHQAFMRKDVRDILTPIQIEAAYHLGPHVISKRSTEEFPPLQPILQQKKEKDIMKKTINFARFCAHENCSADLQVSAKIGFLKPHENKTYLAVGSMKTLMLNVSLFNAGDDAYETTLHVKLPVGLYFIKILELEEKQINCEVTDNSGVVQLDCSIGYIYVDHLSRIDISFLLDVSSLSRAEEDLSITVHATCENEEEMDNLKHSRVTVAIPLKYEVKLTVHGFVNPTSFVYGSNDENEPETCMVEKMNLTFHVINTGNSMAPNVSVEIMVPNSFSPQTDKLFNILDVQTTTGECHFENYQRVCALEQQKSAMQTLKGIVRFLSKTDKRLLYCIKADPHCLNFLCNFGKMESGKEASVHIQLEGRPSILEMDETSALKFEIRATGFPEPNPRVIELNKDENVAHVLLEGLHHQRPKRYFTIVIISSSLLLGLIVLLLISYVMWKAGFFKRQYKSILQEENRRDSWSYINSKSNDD

[8] = superoxide lowering in aged yeast cells, pilot screen, validation compound set (AID 2706;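 active means superoxide response below 65% of plate, a cut near 3 SD across the whole screen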;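 further: yeast exposed to compound for one week at 30 degrees C before staining; 100% = mean of all compound wells on the same plate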); details: S. cerevisiae aging, superoxide DHE fluorescence; at 10 µM, stronger effect = lower value
[9] = molecular target: Beta-adrenergic receptor kinase 1 (Homo sapiens) (UniProt P25098); experiment: GRK2 binders displacing RNA aptamer, biochemical, validation, human GRK2, bead flow cytometry (AID 488806;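 active means aptamer binding inhibition above 30%, about 3 SD of noise from non-fluorescent compounds; inactive means inhibition at or below 30%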); details: bead-bound GRK2, FAM-aptamer displacement, at 10 µM, stronger effect = higher value
Chain of Beta-adrenergic receptor kinase 1 (Homo sapiens) (P25098 whole entry, looked up): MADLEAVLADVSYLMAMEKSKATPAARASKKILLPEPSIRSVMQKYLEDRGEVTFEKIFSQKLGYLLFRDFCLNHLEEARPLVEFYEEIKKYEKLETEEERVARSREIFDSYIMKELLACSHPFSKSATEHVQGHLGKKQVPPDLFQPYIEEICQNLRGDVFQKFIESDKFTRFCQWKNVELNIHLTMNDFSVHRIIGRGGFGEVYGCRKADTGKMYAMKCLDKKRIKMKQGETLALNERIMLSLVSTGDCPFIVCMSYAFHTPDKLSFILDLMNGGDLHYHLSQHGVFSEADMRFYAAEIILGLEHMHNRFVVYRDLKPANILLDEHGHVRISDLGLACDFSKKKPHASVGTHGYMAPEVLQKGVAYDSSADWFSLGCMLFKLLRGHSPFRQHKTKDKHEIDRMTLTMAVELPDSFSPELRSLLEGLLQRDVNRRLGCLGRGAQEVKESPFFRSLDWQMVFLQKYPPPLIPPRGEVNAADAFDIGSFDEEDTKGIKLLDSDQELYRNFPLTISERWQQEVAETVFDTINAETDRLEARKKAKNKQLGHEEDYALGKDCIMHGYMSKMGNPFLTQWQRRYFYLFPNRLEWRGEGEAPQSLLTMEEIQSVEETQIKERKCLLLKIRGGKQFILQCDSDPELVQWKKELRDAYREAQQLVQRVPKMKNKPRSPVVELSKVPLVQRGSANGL

[10] = molecular target: AP-2 complex subunit beta (Homo sapiens) (UniProt P63010); experiment: inhibitors of arrestin peptide binding to AP2, pilot screen, biochemical, validation set, GST-AP2 beads, flow cytometry (AID 504541;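 active means inhibition above 54%, about 3 SD of non-fluorescent compounds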;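 further: AP2 carries R879A mutation and is captured from E. coli lysate; bead-bound FITC arrestin peptide fluorescence measuring arrestin peptide binding to AP2; 0% = DMSO wells and 100% = excess unlabeled arrestin peptide control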); details: FITC arrestin peptide, at 10 µM, stronger effect = higher value, AP2 beta2 appendage fragment, R879A mutant
Chain of AP-2 complex subunit beta (Homo sapiens) (P63010 whole entry, looked up, the tested form may be a part, one chain of several): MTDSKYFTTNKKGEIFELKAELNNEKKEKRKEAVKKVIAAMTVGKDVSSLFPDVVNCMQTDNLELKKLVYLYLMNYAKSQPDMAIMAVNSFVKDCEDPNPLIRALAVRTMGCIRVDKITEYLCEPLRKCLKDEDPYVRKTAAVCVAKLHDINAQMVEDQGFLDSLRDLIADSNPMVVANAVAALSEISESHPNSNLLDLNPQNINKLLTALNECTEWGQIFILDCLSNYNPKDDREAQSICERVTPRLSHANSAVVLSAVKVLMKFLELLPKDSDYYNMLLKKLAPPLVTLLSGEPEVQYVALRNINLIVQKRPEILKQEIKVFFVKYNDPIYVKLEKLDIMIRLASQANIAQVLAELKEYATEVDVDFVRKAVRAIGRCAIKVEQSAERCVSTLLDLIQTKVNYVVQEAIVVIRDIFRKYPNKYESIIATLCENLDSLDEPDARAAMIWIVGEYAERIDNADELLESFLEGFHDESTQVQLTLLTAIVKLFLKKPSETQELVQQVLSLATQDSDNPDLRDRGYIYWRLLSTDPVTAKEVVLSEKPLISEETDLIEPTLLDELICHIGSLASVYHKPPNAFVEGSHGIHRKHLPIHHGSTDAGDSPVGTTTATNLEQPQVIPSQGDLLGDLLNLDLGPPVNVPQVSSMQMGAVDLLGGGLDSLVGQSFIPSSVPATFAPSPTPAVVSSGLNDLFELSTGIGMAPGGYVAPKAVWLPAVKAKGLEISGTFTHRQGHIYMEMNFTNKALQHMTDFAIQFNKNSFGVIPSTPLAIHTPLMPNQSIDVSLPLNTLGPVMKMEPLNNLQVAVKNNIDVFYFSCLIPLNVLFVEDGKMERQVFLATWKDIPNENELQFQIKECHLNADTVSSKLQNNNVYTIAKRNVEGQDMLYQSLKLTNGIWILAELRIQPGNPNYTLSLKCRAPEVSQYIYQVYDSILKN

[11] = yeast V-ATPase proton transport modulators, S. cerevisiae, pHLuorin, HTS validation (AID 504600; in the data active means response above about 15%;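 further: plate controls were DMSO for no effect and reference compound for full effect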); details: S. cerevisiae pHLuorin cytosolic pH, at 10 µM, stronger effect = higher value
[12] = tested on: anti-desmoglein-3 scFv antibody binding to human DSG3; experiment: inhibitors of anti-DSG3 scFv binding to DSG3, pilot screen, biochemical, validation compound set, bead-based, flow cytometry (AID 588368;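 active means binding below the plate cutoff, the plate median minus 3 SD, with a reading above zero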;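 further: signal is the median channel fluorescence of bead-bound GFP antibody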); details: Protein G beads, DSG3-Fc, scFv-GFP binding, at 10 µM, stronger effect = lower value
[13] = inhibitors of fungal efflux pumps CDR1, CDR2, MDR1, pilot screen, validation compound set, multiplex, phenotypic (AID 588506;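 active means efflux inhibition above 0.42, the validation set average plus 4 SD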;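 further: Nile Red retained in cells so higher fluorescence means more efflux inhibition; 0 = negative control wells and 1 = enniatin B 25 µM full block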); details: S. cerevisiae pump-expressing triplex, Nile Red efflux flow cytometry; at 10 µM; stronger effect = higher value; the pumps come from Candida albicans
[14] = molecular target: ATP-binding cassette sub-family B member 6 (Homo sapiens) (UniProt Q9NP58); experiment: ABCB6 transporter inhibitors, pilot screen, K562-ABCB6 cells, flow cytometry, validation set (AID 588550;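 active means inhibition above the screen-wide mean plus 3 SD, about 51%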;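 further: 0% = DMSO wells and 100% = benzethonium chloride 70 µM positive control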); details: K562-ABCB6 porphyrin accumulation, 1 h, at 10 µM, stronger effect = higher value
Chain of ATP-binding cassette sub-family B member 6 (Homo sapiens) (Q9NP58 whole entry, looked up): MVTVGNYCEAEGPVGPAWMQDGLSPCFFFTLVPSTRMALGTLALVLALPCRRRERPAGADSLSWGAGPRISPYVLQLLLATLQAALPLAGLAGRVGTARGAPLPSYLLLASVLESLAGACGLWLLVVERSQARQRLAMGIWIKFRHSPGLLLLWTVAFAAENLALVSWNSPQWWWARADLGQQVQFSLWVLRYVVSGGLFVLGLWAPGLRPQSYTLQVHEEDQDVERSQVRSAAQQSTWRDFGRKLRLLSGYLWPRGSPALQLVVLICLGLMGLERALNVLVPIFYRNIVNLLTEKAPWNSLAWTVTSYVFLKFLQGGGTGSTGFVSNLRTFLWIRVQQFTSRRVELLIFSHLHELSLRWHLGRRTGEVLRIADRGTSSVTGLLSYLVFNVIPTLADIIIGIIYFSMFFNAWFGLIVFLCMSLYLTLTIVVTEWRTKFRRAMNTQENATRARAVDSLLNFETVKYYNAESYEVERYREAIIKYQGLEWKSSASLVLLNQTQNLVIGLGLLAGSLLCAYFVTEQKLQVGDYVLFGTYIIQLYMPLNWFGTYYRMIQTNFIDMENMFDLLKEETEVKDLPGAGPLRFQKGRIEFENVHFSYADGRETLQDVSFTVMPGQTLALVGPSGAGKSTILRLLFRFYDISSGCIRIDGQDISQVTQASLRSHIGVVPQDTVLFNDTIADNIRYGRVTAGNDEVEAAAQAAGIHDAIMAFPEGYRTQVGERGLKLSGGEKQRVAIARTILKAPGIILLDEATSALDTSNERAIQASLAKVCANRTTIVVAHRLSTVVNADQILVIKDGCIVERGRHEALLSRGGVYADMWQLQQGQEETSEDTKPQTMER

[15] = promoters of myeloid differentiation in arrested cells, primary screen, cell-based, GFP/MAC1 double positive, flow cytometry, validation set (AID 588685); details: ER-HoxA9 marrow cells, stronger effect = higher value, normalized: vehicle 0, fulvestrant 100;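 further: compound exposure lasts four days before antibody staining and flow analysis; 0% = DMSO wells and 100% = 5 µM fulvestrant positive control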

Row | SMILES | percent of DMSO control GFP [1] | GFP response vs DMSO [2] | percent response of DMSO control [3] | GFP response vs DMSO [4] | GFP response, % of DMSO [5] | double positive events [6] | vesicle binding response [6] | inhibition [7] | superoxide response (% of plate) [8] | aptamer binding inhibition [9] | inhibition [10] | response [11] | binding (% of control) [12] | efflux inhibition (fraction of control) [13] | inhibition [14] | differentiation response [15]
1 | CCS(=O)(=O)CCn1c([N+](=O)[O-])cnc1C | 96.4% (inactive) | 106% (inactive) | 95.9% (inactive) | 94.3% (inactive) | 97.8% (inactive) | 47.3% | 136% (inactive) | 12.8% (inactive) | 108% (inactive) | 8% (inactive) | -4.86% (inactive) | 5.33% (inactive) | 99.1% (inactive) | 0.18 (inactive) | 4% (inactive) | -5.05% (inactive)
2 | Cn1c(=O)c2c(ncn2CC(O)CO)n(C)c1=O (stereo not given) | 100% (inactive) | 99.9% (inactive) | 93.9% (inactive) | 104% (inactive) | 99.4% (inactive) | 53.8% | 114% (inactive) | 11.9% (inactive) | 93.5% (inactive) | 2% (inactive) | -7.53% (inactive) | -0.09% (inactive) | 81.7% (inactive) | 0.22 (inactive) | 9% (inactive) | -8.27% (inactive)
3 | COc1ccc(C2C(=O)c3ccccc3C2=O)cc1 | 97.8% (inactive) | 101% (inactive) | 102% (inactive) | 111% (inactive) | 94.8% (inactive) | 55.9% | 198% (inactive) | 0.69% (inactive) | 96.8% (inactive) | 1% (inactive) | -15.3% (inactive) | -9.82% (inactive) | 95.6% (inactive) | -0.24 (inactive) | 4% (inactive) | -18% (inactive)
4 | CC1=CC(C)(C)N2C(=O)C3(NCCc4c3[nH]c3ccccc43)c3cc(C)cc1c32 (stereo not given) | 103% (inactive) | 98.9% (inactive) | 99.8% (inactive) | 82.3% (inactive) | 93.6% (inactive) | 63% | 162% (inactive) | 22.1% (inactive) | 97.3% (inactive) | -3% (inactive) | -4.18% (inactive) | 3.88% (inactive) | 104% (inactive) | 0.41 (inactive) | 4% (inactive) | -5.05% (inactive)
5 | CCN(CC)C1=C(Cl)C(=O)C(Cl)C12OCCO2 (stereo not given) | 100% (inactive) | 104% (inactive) | 88.1% (inactive) | 100% (inactive) | 89.2% (inactive) | 61.5% | 160% (inactive) | 6.29% (inactive) | 94.6% (inactive) | -5% (inactive) | 49.7% (inactive) | 1.58% (inactive) | 95.6% (inactive) | 0.9 (active) | 10% (inactive) | 6.26% (inactive)
6 | COc1cc2nc(N3CCN(C(=O)C4COc5ccccc5O4)CC3)nc(N)c2cc1OC (stereo not given) | 101% (inactive) | 108% (inactive) | 104% (inactive) | 110% (inactive) | 116% (inactive) | 61.4% | 203% (inactive) | -8.78% (inactive) | 57.2% (active) | 1% (inactive) | 26.5% (inactive) | -4.66% (inactive) | 108% (inactive) | 0 (inactive) | -6% (inactive) | 3.88% (inactive)
7 | COc1ccc(C2N3CC4(C)CN2CC(C)(C3)C4)cc1OC (stereo not given) | 103% (inactive) | 99.9% (inactive) | 107% (inactive) | 87.3% (inactive) | 107% (inactive) | 52.7% | 177% (inactive) | -0.24% (inactive) | 96.9% (inactive) | 1% (inactive) | 9.79% (inactive) | 2.37% (inactive) | 99% (inactive) | -0.09 (inactive) | 6% (inactive) | -13.1% (inactive)
8 | CCOC(=O)c1ccccc1NC(=O)c1ccc(F)cc1 | 101% (inactive) | 108% (inactive) | 103% (inactive) | 92.3% (inactive) | 91.8% (inactive) | 60.4% | 102% (inactive) | 10.9% (inactive) | 100% (inactive) | 3% (inactive) | 6.01% (inactive) | -5.23% (inactive) | 98.8% (inactive) | 0.37 (inactive) | 13% (inactive) | -13.1% (inactive)
9 | c1cc2c(cc1C1CCCCC1)c1c3n2CCN=C3CCC1 | 98.1% (inactive) | 107% (inactive) | 99.8% (inactive) | 99.4% (inactive) | 93.1% (inactive) | 57.1% | 224% (inactive) | -9.57% (inactive) | 98.8% (inactive) | -9% (inactive) | -7.03% (inactive) | -0.63% (inactive) | 114% (inactive) | 0.03 (inactive) | -1% (inactive) | -9.89% (inactive)
10 | CCCOc1ccc(-c2cc(C(=O)NCC3CCCO3)c3ccccc3n2)cc1 (stereo not given) | 99.5% (inactive) | 102% (inactive) | 91% (inactive) | 105% (inactive) | 84.4% (inactive) | 55.9% | 199% (inactive) | 13.8% (inactive) | 91.2% (inactive) | 1% (inactive) | -3.49% (inactive) | 6.44% (inactive) | 97.3% (inactive) | 0.18 (inactive) | 12% (inactive) | 7.87% (inactive)
